Source: PubChem (National Center for Advancing Translational Sciences (NCATS))
15-hLO inh – 15-hLO (ALOX15) enzyme inhibition; hit rate 1.4% among 74,000; Potency, µM (series often up to 57.1 µM), without a hit: top-dose activity change, negative = inhibition, usual class: inhibitors; purified 15hLO-1, xylenol orange hydroperoxide absorbance; AID 887; P16050; note: % is set by controls: 0 for no effect and ±100 for the full control effect; nearly all actives have a fitted effect of over 55% in size
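Readout: Fe(III)-xylenol orange absorbance, 573-to-405 nm ratio as reaction progress. Enzyme 40 nM purified human 15hLO-1, substrate 50 uM arachidonic acid, 6 min RT after 15 min compound preincubation; Hepes pH 7.5 buffer with Triton X-100.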
Tau filament bind – tau filament binding. P10636. recombinant tau filaments, thioflavin S fluorescence, 15 h; filaments grown with octadecylsulfate alongside compound. Potency, µM (doses to about 57.1 µM), without a hit: at the highest dose activity change, negative = inhibition. hit rate 2% among 71,000;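 note: % is set by controls: 0 for no effect and ±100 for the full control effect; actives lower thioflavin S fluorescence by blocking filaments or displacing dye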
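ThS-based fibril read: tau 1 uM final, inducer ODS 30 uM final, 37 C for 15 h, ex 450/em 510 nm.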
IkB sig inh – suppresses IkB signaling in ABC-DLBCL reporter cells | ABC-DLBCL IkBa-CBG/CBR dual luciferase ratio, 4 h; response scale: scaled: untreated 0%, proteasome inhibitor 100% | Potency, µM (doses to about 57.1 µM), for inactives: at the highest dose IkBa stabilization activation | hit rate 0.04% among 110,000; active = well fitted curve in the direction sought with a large enough effect in the signal ratio, not every such curve was filed as active; inconclusive = small, poorly fitted or top-dose-only effect, or a change in a side signal; the % refers to the signal ratio;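 note: the direction sought is a rising ratio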
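Luminescence ratio of IκBα-fused green versus native red beetle luciferase in OCI-Ly3 cells, 4 h post-doxycycline with compound; red signal alone, scaled from basal (0%) to zero light (-100%), flagged nonspecific or cytotoxic effects.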
Hsp90 Hop PPI – changes Hsp90-Hop TPR2A binding signal, up or down | AlphaScreen TPR2A-His6 binding biotin-Hsp90 C-terminal peptide | Potency, µM (highest dose often 57 µM), inactives show at the top dose activity change, negative = inhibition | hit rate 0.44% among 71,000; active = well fitted curve in either direction with a large enough effect; inconclusive = small, poorly fitted or top-dose-only effect, or another doubt; note: % is set by controls: 0 for no effect and ±100 for the full control effect
CRE Fsk mod – CRE-bla signaling modulation under forskolin stimulation; CHO CRE-bla reporter (cAMP response element driving beta-lactamase), forskolin EC10, beta-lactamase ratio; Potency, µM (series often up to 38.2 µM), for inactives: at the highest dose activity change, negative = inhibition, hits mostly activators; hit rate 2.5% among 71,000; AID 662; active = well fitted activation curve with a large enough effect in the signal ratio, with a control signal flat, not every such curve was filed as active; inconclusive = small, poorly fitted or top-dose-only effect, or effect the other way, or a change in a side signal; the % refers to the signal ratio; note: % of control where 0% means no effect
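Modulation of forskolin-driven signalling is measured in CHO cells carrying a CRE-controlled beta-lactamase reporter. Cells are stimulated with EC10 NKH 477 in the presence of titrated compound for 3 h at 37 °C, then loaded with CCF4 for 2 h at room temperature.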
The depositor's hits bear a star; i = inactive; ? = inconclusive; / = not tested or not shown; ! = not confirmed by another sample; [ ] = dose if it differs, or a comment. In the library only some 3.6% were active in any assay of this set; here they are far more common. Unless noted, calls come from the whole dose curve; as a rule, active = well fitted curve in the direction sought with a large enough effect; inconclusive = small, poorly fitted or top-dose-only effect, or another doubt; inactive = no such curve, though single readings can be large; an effect the other way counts as inactive or inconclusive. Potency is the fitted concentration of half-maximal effect.

SMILES	15-hLO inh	Tau filament bind	IkB sig inh	Hsp90 Hop PPI	CRE Fsk mod
COc1cc2c3c(c1)/C(=C1/SC(NC(C)=O)=NC1=O)C(=O)N3C(C)(C)C=C2C	-20%	-16%	3%	25µM*	?
Cn1c(=O)[nH]c(=O)c2c1nc(CN1CCN(c3cccc(Cl)c3)CC1)n2CCc1ccccc1	-2%	-4%	1%	-2%	13µM*
N#Cc1c(N)nc2c(c1-c1ccco1)CCCCC2	-4%	29%	-1%	-2%	?
Cc1ccc(NC(=O)CN2C(=O)CCSc3ccccc32)c(C)c1	/	/	0%	/	/
COc1cc(-c2nn3c(Cc4ccccc4)nnc3s2)cc(OC)c1OC	-27%	87%	-1%	?	0.79µM*
NC(=O)c1cnn2c(C(F)(F)F)cc(-c3ccc(F)cc3)nc12	-5%	?	0%	-3%	10µM*
CN(C)c1ccc(CNC(=O)c2cnc3sc(N4CCCC4)nn3c2=O)cc1	/	/	-1%	/	/
O=C(NCCN1CCOCC1)c1cc2ccccc2o1	-16%	-4%	-3%	2%	3%
CN(C)Cc1cc(O)c(O)c(CN(C)C)c1	?	7%[11.4 µM]	1%[11.4 µM]	4%[11 µM]	-7%[7.6 µM]
Cc1ccc(N2CC(NC(=O)c3cccs3)CC2=O)cc1 (stereo unspecified)	/	/	0%	/	/
CCOc1ccc(NC(=O)c2cnc3sc(N4CCOCC4)nn3c2=O)cc1	/	/	1%	/	/
COc1cccc(-n2cc(C(=O)Nc3cc(OC)c(OC)c(OC)c3)c3ccccc3c2=O)c1	/	/	1%	/	/
CCOC(=O)N1CCc2c(sc3c2c(=O)n(Cc2ccccc2)c(=O)n3CC(=O)Nc2ccccc2F)C1	/	/	2%	/	/
Cn1c(/N=C/c2c(O)ccc3ccccc23)nc2ccccc21	4µM*	?	?	-11%[11 µM]	?
COCCn1c(CN2CCN(c3ccc(OC)cc3)CC2)nc2c1c(=O)n(C)c(=O)n2C	2%	-1%	1%	0%	?
COc1ccc(-c2nc3cnc(N4CCOCC4)nc3n(C3CC3)c2=O)cc1	-1%	104%	-1%[11.4 µM]	-1%	1.3µM*
CN(C(=O)CC(=O)Nc1ccc2nc3n(c(=O)c2c1)CCCCC3)c1ccccc1F	/	/	1%	/	/
CN(Cc1ccco1)c1ncnc2ccc(-c3cccc(NS(C)(=O)=O)c3)cc12	-5%	8%	0%[11.4 µM]	-8%	1.3µM*
Cc1ccccc1OCC(=O)Nc1ccccc1C(=O)OCc1cc(=O)n2c(C)csc2n1	/	/	0%	/	/
COc1ccc(-c2nn(C)c3sc(C(=O)N4CCOCC4)cc23)cc1OC	-1%	1%	3%	0%	10µM*
Cc1ccc(CNC(=O)CCc2c(C)nc3c(-c4ccc(F)cc4)c(C)nn3c2C)cc1	/	/	1%	/	/
Cc1cccc(S(=O)(=O)C(C#N)c2nc3ccccc3nc2N2CCCC2)c1 (stereo unspecified)	?	118%	2%	-5%	?
CCOC(=O)CN1CC23C=CC(O2)C(C(=O)Nc2cc(OC)ccc2OC)C3C1=O (stereo unspecified)	3%	13µM*	-2%	-4%	1%
CC(=O)Nc1cccc(NC(=O)c2c(-c3ccccc3Cl)noc2C)c1	-8%	1%	?	-3%	-1%
Cc1ccc(-c2cc(C(F)(F)F)n3ncc(C(=O)N4CCN(C)CC4)c3n2)cc1	0%[11.4 µM]	4µM*	2%	-3%[11 µM]	?
SMILES	15-hLO inh	Tau filament bind	IkB sig inh	Hsp90 Hop PPI	CRE Fsk mod
COc1cc(-c2ccc(=O)[nH]n2)ccc1OC(F)F	-15%[25.6 µM]	?	0%	-4%	16µM*!
COc1cc(NC(=O)CCc2c(C)nc3c4c(C)cc(C)nc4nn3c2C)cc(OC)c1	/	/	-1%	/	/
COC(=O)c1sccc1NC(=O)c1ccc(OC)cc1	1%	241%	-1%	8%	?
Cc1cccc(NC(=O)C2CCN(S(=O)(=O)c3cccc4nsnc34)CC2)n1	-12%	-84%	0%	-6%	?
C=CCOC(=O)c1sc(N2C(=O)c3oc4ccccc4c(=O)c3C2c2ccco2)nc1C (stereo unspecified)	-11%	10µM*	?	-3%	7%
O=C(Nc1ccc(NC(=O)c2cc3ccccc3o2)cc1)c1ccccc1	/	/	3%	/	/
